The sample as a whole holds a higher share of hits than the screen did.
IL-1B inflam inh – qHTS for Inhibitors of Inflammasome Signaling: IL-1-beta AlphaLISA Primary Screen | AID 743279, 2014 | THP-1 LPS/ATP IL-1B secretion, AlphaLISA, 16 h; hits give low values | actives 4.7% (n = 360,000) | activity change, % at 57.5 µM; in the data active = activity change below about -50%; inconclusive = mostly about -30% to -49%
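THP-1 cells pretreated 1 hr with compounds (up to 57.5 uM final), then stimulated with LPS (250 ng/mL final) plus ATP (1.25 mM final); secreted IL-1B measured by AlphaLISA after 16 hr, decreased signal indicating inhibition.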
DT40 TDP1 CPT – qHTS for Inhibitors of human tyrosyl-DNA phosphodiesterase 1 (TDP1): qHTS in cells in presence of CPT; chicken DT40 Tdp1-/-;hTDP1 cells + 20 nM CPT, ATP luminescence, 48 h; Potency, µM (series often up to 46.2 µM), for the others: at the top dose activity change, negative = growth inhibition, hits mostly inhibitors; actives 12% (n = 420,000); also: potency is read from the fitted curve at half-maximal effect; nearly all actives have a fitted effect of over 55% in size
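Cell growth measured by CellTiter-Glo luminescence after a minimum 48 h, 37 C compound exposure with 20 nM CPT in Tdp1-knockout DT40 cells stably expressing hTDP1, seeded 400/well; qHTS titration format.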
HT1080 IDH1KD tx – qHTS for induction of synthetic lethality in tumor cells producing 2HG: qHTS for the HT-1080-IDH1KD cell line; HT-1080 IDH1 knockdown viability, ATP luminescence, 48 h; Potency, µM (highest dose often 46.1 µM), for inactives: top-dose activity, negative = toxicity, usual class: cytotoxic; actives 2% (n = 360,000);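 also: potency is read from the fitted curve at half-maximal effect; 0% = DMSO wells and -100% = cell-free medium wells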
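IDH1KD HT-1080 cells, 750/well, RPMI + 5% FBS; compound pinned after 2 h settling; 48 h, 37 °C; CellTiter-Glo luminescence; % activity normalised to DMSO and no-cell wells; curves fitted, classed by r2 and efficacy.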
12-LOX inh – Primary qHTS assay for inhibitors of human arachidonate 12S-lipoxygenase (ALOX12): Round 2. Potency, µM (top dose mostly 108 µM), without a hit: at the highest dose activity change, negative = inhibition, most hits filed as inhibitors. actives 1.1% (n = 580,000). AID 1671190, 2021. purified 12hLO, xylenol orange hydroperoxide absorbance. Polyunsaturated fatty acid lipoxygenase ALOX12 (Homo sapiens), P18054; also: potency is read from the fitted curve at half-maximal effect
Target sequence (P18054 whole entry, looked up): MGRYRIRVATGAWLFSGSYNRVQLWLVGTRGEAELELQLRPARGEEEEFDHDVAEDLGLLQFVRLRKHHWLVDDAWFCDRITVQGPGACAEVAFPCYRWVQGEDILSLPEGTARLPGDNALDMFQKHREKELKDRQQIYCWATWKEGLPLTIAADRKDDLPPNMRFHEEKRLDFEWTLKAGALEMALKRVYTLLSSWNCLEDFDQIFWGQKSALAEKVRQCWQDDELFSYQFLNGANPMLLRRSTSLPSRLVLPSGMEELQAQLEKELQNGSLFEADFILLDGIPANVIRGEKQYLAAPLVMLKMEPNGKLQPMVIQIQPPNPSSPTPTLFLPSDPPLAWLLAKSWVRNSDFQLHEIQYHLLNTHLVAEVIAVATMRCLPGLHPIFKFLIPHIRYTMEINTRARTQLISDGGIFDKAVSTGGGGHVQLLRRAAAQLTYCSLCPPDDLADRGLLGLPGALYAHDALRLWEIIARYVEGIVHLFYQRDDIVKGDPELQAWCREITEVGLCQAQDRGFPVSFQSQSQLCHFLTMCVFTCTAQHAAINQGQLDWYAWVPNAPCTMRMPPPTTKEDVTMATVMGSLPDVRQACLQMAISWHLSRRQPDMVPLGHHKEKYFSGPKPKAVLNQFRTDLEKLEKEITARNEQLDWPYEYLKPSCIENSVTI
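Purified human 12hLO at 150 nM in 25 mM Hepes, 0.01% Triton X-100, pH 7.0, preincubated 15 min at room temperature with compound. Reaction started with 40 uM arachidonic acid, 30 min at room temperature. Hydroperoxide measured by Fe-xylenol orange, 573/405 nm absorbance ratio.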
DT40 TDP1 no CPT – qHTS for Inhibitors of human tyrosyl-DNA phosphodiesterase 1 (TDP1): qHTS in cells in absence of CPT | DT40 Tdp1-/- hTDP1 cells, no CPT, ATP luminescence, 48 h | Potency, µM (titrated, usually from 46.2 µM), without a hit: at the top dose activity change, negative = growth inhibition, hits mostly inhibitors | actives 15% (n = 420,000) | AID 686978, 2013; also: potency is read from the fitted curve at half-maximal effect; nearly all actives have a fitted effect of over 55% in size
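Chicken DT40 Tdp1-/- cells stably complemented with human TDP1 were seeded at 400 cells/well with DMSO in place of 20 nM camptothecin. After compound pinning, cells grew at least 48 hr at 37 °C; viability read by CellTiter-Glo luminescence.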
HT1080NT lethal – qHTS for induction of synthetic lethality in tumor cells producing 2HG: qHTS for the HT-1080-NT fibrosarcoma cell line; actives 1.6% (n = 360,000); AID 686970, 2013; Potency, µM (top dose mostly 46.1 µM), for the others: at the top dose activity, negative = less viability, actives largely listed as cytotoxic; HT-1080-NT fibrosarcoma viability, CellTiter-Glo ATP luminescence, 48 h;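 also: NT is the 2HG producing partner of a matched IDH1 knockdown line; potency is read from the fitted curve at half-maximal effect; 0% = DMSO-treated cells and -100% = media-only wells without cells; nearly all actives have a fitted effect of over 55% in size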
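Viability of the 2HG-overproducing fibrosarcoma line after 48 hours of compound exposure at 37 degrees C was determined by luminescence with CellTiter-Glo, and concentration-effect curves were then fitted and categorized.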
Active calls of the source: *; [ ] = another dose, or the depositor's remark. Unless noted, calls follow the shape of the dose curve; as a rule, active = well fitted curve in the direction sought with a large enough effect; inconclusive = small, poorly fitted or top-dose-only effect, or another doubt; inactive = no such curve, though single readings can be large; an effect the other way counts as inactive or inconclusive. Unless noted, % is scaled to controls: 0 for no effect and ±100 for the full control effect.

`Cc1nnc(SCC(=O)c2cc(C)n(-c3ccc4c(c3)OCO4)c2C)s1` gave IL-1B inflam inh -77*, DT40 TDP1 CPT 26µM*, HT1080 IDH1KD tx -23%, 12-LOX inh inconclusive, DT40 TDP1 no CPT 23µM* and HT1080NT lethal -30%.
Cc1ccc(-n2nnnc2C(Cl)(Cl)c2nnnn2-c2ccc(C)cc2)cc1 was read as IL-1B inflam inh -78*, DT40 TDP1 CPT 2.9µM*, HT1080 IDH1KD tx 5.6µM*, 12-LOX inh inconclusive, DT40 TDP1 no CPT 2.6µM* and HT1080NT lethal inconclusive.
`Nc1ncnc2c1ncn2[C@@H]1O[C@H](CNCc2ccc(OCC(=O)Nc3ccccn3)cc2)[C@@H](O)[C@H]1O` gave IL-1B inflam inh 9, DT40 TDP1 CPT inconclusive, HT1080 IDH1KD tx 4%, 12-LOX inh 147%, DT40 TDP1 no CPT -22% and HT1080NT lethal 3%.
`COc1cccc(-c2nc(CS(=O)(=O)CC(=O)NCc3ccccc3)c(C)o2)c1` gave IL-1B inflam inh -7, DT40 TDP1 CPT inconclusive, HT1080 IDH1KD tx -1%, 12-LOX inh inconclusive, DT40 TDP1 no CPT inconclusive and HT1080NT lethal 0%.
For C=CCn1c(=N)n(CC(O)COc2ccccc2OC)c2ccccc21 (configuration not stated) the results were IL-1B inflam inh inconclusive, DT40 TDP1 CPT inconclusive, HT1080 IDH1KD tx -19%, 12-LOX inh 6%, DT40 TDP1 no CPT inconclusive and HT1080NT lethal -23%.
Screening CC(C)N(C(=O)c1ccccc1-c1ccccc1)C(C)C returned IL-1B inflam inh -14, DT40 TDP1 CPT inconclusive, HT1080 IDH1KD tx -20%, 12-LOX inh -4%, DT40 TDP1 no CPT 18µM* and HT1080NT lethal -1%.
CCn1nccc1C(=O)N1C[C@@H](Oc2ccccc2)C[C@H]1C(=O)NC1CC1 was read as 12-LOX inh 46%.
`COc1ccc(OC)c(Nc2nc3ccccc3n3c(C)nnc23)c1` gave DT40 TDP1 CPT -3%, 12-LOX inh -9% and DT40 TDP1 no CPT -5%.
For CCOC(=O)c1ccc2ncc(C(=O)OCC)c(NCCc3ccc(OC)c(OC)c3)c2c1 the results were DT40 TDP1 CPT 26µM*, 12-LOX inh 2% and DT40 TDP1 no CPT 15µM*.
For COC(=O)[C@H](CC1CCCCC1)NC(=O)[C@H]1CN(C(=O)c2cccc(F)c2)CCN1C(C)=O the results were 12-LOX inh -18%.
Screening COc1cccc(Cn2c(Oc3cccc(C)c3)nc3c2c(=O)n(C)c(=O)n3C)c1 returned IL-1B inflam inh -16, DT40 TDP1 CPT 21µM*, HT1080 IDH1KD tx inconclusive, 12-LOX inh 0%, DT40 TDP1 no CPT 23µM* and HT1080NT lethal inconclusive.
Screening COc1cc2ccccc2cc1C(=O)N(CCN(C)C)c1nc2c(OC)ccc(OC)c2s1 returned IL-1B inflam inh -53*, DT40 TDP1 CPT inconclusive, HT1080 IDH1KD tx inconclusive, 12-LOX inh inconclusive, DT40 TDP1 no CPT inconclusive and HT1080NT lethal 16µM*.
Screening O=C(NC[C@H]1OC[C@@H](NC2CCOCC2)[C@@H]1O)c1cccs1 returned 12-LOX inh 0%[176 µM].
CC(/C=N\N1CCN(Cc2ccc(C)cc2)CC1)=C\c1ccccc1 was read as IL-1B inflam inh 11, DT40 TDP1 CPT -10%, HT1080 IDH1KD tx -1%, 12-LOX inh -2%, DT40 TDP1 no CPT -23% and HT1080NT lethal -10%.
For CC(=O)N1CCN(c2ccc(NC(=O)c3cc4ccccc4o3)cc2)CC1 the results were IL-1B inflam inh -19, DT40 TDP1 CPT inconclusive, HT1080 IDH1KD tx 10%, 12-LOX inh 17%, DT40 TDP1 no CPT inconclusive and HT1080NT lethal 23%.
CCC(C)[C@@H](CN)NCC1(c2ccccc2)CC1 (some centres not stated) was read as IL-1B inflam inh -9, DT40 TDP1 CPT -4%, HT1080 IDH1KD tx -6%, 12-LOX inh 5%, DT40 TDP1 no CPT -10% and HT1080NT lethal -9%.
`O=c1[nH]c(Nc2ccc(F)cc2)cc2ccccc12` gave IL-1B inflam inh 53, DT40 TDP1 CPT -26%, HT1080 IDH1KD tx -2%, 12-LOX inh inconclusive, DT40 TDP1 no CPT inconclusive and HT1080NT lethal 2%[9.24 µM].
`COc1ccc(-c2c(NC(=O)c3cccs3)oc3ccccc3c2=O)cc1OC` gave 12-LOX inh 3%.
Screening O=C1Nc2ccccc2N(C(=O)c2ccc3ccccc3c2)C1c1nc2ccccc2[nH]1 (configuration not stated) returned IL-1B inflam inh -2, DT40 TDP1 CPT 10µM*, HT1080 IDH1KD tx inconclusive, 12-LOX inh -12%, DT40 TDP1 no CPT 21µM* and HT1080NT lethal inconclusive.
CN(Cc1ccccc1)C(c1cc2ccccc2o1)c1nnnn1C(C)(C)C (configuration not stated) was read as IL-1B inflam inh -8, DT40 TDP1 CPT inconclusive, HT1080 IDH1KD tx -19%, 12-LOX inh 8%, DT40 TDP1 no CPT 18µM* and HT1080NT lethal -18%.
CCCN1C2=NCCN2c2cc(C)c(C)cc21 was read as IL-1B inflam inh 0, DT40 TDP1 CPT -27%, HT1080 IDH1KD tx -4%, 12-LOX inh -3%, DT40 TDP1 no CPT 23µM* and HT1080NT lethal -3%.
`CCc1ccc(-c2nc(CCl)cs2)cc1` gave IL-1B inflam inh -23, DT40 TDP1 CPT 12µM*, HT1080 IDH1KD tx -2%, 12-LOX inh -16%, DT40 TDP1 no CPT inconclusive and HT1080NT lethal -3%.
`Cc1ccccc1NC(=O)Nc1nc2ccc(S(C)(=O)=O)cc2s1` gave IL-1B inflam inh -4, DT40 TDP1 CPT 10%, HT1080 IDH1KD tx inconclusive, 12-LOX inh -15%, DT40 TDP1 no CPT -16% and HT1080NT lethal -17%.
Screening CC(/C=C1\SC(=S)N(NC(=O)c2ccc(O)cc2)C1=O)=C\c1ccccc1 returned IL-1B inflam inh -76*, DT40 TDP1 CPT -17%, HT1080 IDH1KD tx 4%, 12-LOX inh -18%, DT40 TDP1 no CPT 4% and HT1080NT lethal -3%.
For CCOC(=O)C1=C(C)Nc2sc(C(=O)c3ccc(C)cc3)c(N)c2C1c1ccc(C(=O)OC)cc1 (configuration not stated) the results were IL-1B inflam inh -29, DT40 TDP1 CPT inconclusive, HT1080 IDH1KD tx -17%, 12-LOX inh inconclusive, DT40 TDP1 no CPT inconclusive and HT1080NT lethal 1%.
`COc1ccc(Cc2c(-c3ccc(Cl)cc3)nc3c(C)cc(Br)cn23)c(C)c1` gave IL-1B inflam inh 54, DT40 TDP1 CPT 23µM*, HT1080 IDH1KD tx inconclusive, 12-LOX inh inconclusive, DT40 TDP1 no CPT 21µM* and HT1080NT lethal inconclusive.
